# Results as given in PubChem BioAssay AID1645851 (National Center for Advancing Translational Sciences (NCATS), 2021).
# Several values for one entry are separate records, joined by “and”; a condition that tells them apart may be missing. Equal values may be shown once. Screen size: about 140,000 compounds; about 1,200 (0.86%) were called active. What follows is part of a selection rich in actives, with near analogues and random picks from the rest. Unmarked numbers belong to inactive results. No stated cut-off is given here; in the data, active means activity change below about -25%; inactive means the rest.
# Biological target: Inositol hexakisphosphate kinase 1 (Homo sapiens) (UniProt Q92551)
# Sequence (Q92551 whole entry, looked up): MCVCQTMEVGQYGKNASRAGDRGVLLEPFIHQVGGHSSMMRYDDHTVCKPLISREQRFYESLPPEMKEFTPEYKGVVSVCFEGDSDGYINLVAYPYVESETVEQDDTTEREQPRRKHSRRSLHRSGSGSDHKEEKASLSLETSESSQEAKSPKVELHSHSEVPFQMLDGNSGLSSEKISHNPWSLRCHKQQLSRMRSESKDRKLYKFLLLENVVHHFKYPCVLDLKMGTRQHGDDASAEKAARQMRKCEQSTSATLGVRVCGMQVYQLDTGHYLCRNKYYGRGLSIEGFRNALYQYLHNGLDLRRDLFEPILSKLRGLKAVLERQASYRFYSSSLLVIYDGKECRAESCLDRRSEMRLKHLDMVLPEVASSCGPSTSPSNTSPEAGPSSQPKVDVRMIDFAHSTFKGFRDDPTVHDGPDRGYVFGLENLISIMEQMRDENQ
# Experiment: Primary qHTS assay for small molecule inhibitors of Inositol hexaphosphate kinase 1 (IP6K1); further: series mostly up to about 58 µM
# Settings: ADP-Glo luminescence, 2 h, hits give low values
# Excerpt: Assay Provider: Huijun Wei, M.S., Ph.D. School of Medicine, Johns Hopkins University, Baltimore, MD Inositol hexakisphosphate kinases (IP6Ks) catalyze pyrophosphorylation of inositol hexakisphosphate (IP6) into inositol 5-diphospho-1,2,3,4,6-pentakisphosphate (IP7), which is involved in numerous areas of cell physiology including glucose homeostasis, blood coagulation and neurological development. Inhibition of IP6Ks may be effective for the treatment of Type II diabetes, thrombosis, and psychiatric disorders. We performed a quantitative high throughput screen (qHTS) of 158,410 compounds for IP6K1 inhibitors using ankinase activity ADP-Glo Max assay. […] Medicinal chemistry SAR efforts in three chemical series identified potent IP6K1 inhibitors, which were further validated in an orthogonal LC-MS IP7 analysis.
# PROTOCOL TABLE SEQUENCE No. (e.g., 1, 2, 3, etc.); […] (e.g., Cells, Incubation, Reagent, etc.); VALUE and DESCRIPTION. 1. Reagent, 3 uL of 1.3 mM ATP and 130 uM IP6 mixture in assay buffer was dispensed to a white, 1536-well assay plate. 2. Compound, 23 nL of compounds of the top two doses (57.5 uM and 19.1 uM final concentration) of the libraries were dispensed into the mixture using the Kalypsis pintool. 3. Reagent, 1 uL of 2.4 uM IP6K1 was dispensed to the assay plates. 4. Incubation, 2 hr incubation at room temperature. 5. Reagent, 2 uL of ADP-Glo reagent was added to the wells. 6. Incubation, 1 hr incubation at room temperature. 7. Reagent, 4 uL or ADP-Glo substate was added to the wells. 8. Incubation, 45 min incubation at room temperature. 9. Detection, luminescence signal was detected using the ViewLux microplate imager (PerkinElmer).
# On the % scale 0 is the no-effect control and ±100 the full control effect.
row,SMILES,activity change
1,C=CCCC(CN1CCCC1)Oc1ncc(F)c(N2CCCC2)n1 (stereo not given),-2.11%
2,COc1cc(NC(=O)Nc2cccc(CNC(=O)O[C@H]3CCOC3)c2)ccc1-c1cnco1,-31.9% (active)
3,Cc1ccccc1N1CCCN(Cc2nc(-c3ccccn3)no2)CC1,-0.56%
4,CC(C)CCNC(=O)c1cnc2c(c1)N(Cc1ccccc1)CCC2,3.22%
5,CCOC(=O)c1ccc(NC(=O)c2c(NCc3cccs3)sc3c2CCCC3)cc1,-31.3% (active)
6,CCOC(=O)c1ccc(NC(=O)c2nc(SCc3ccc(F)cc3)ncc2Cl)cc1,-10%
7,Cc1ccc(NC(=O)c2cc(S(=O)(=O)NCCC3=CCCCC3)ccc2F)cc1C,-26.3% (active)
8,O=C(C1CCN(Cc2ccccc2-c2ccccc2F)CC1)N1CCC(c2ccccc2)CC1,20.1%
9,Cc1cccc(N2CCN(c3ccc(C(=O)O)cc3NC(=O)c3ccccc3F)CC2C)c1 (stereo not given),-32.2% (active)
10,CCOc1ccccc1C(=O)N1CCC(Oc2ncccc2C(=O)N(C)C)C1 (stereo not given),17.8%
11,O=C(OCc1ccccc1)N1CCOCC12CCN(Cc1ccncc1Cl)CC2,13%
12,O=C(Nc1cc(-c2ccncc2)nn1-c1ccccc1)c1ccccc1F,-7.37%
13,COc1ccc(-c2onc(C)c2C)cc1S(=O)(=O)NCCc1ccccc1,17.3%
14,O=C(NCc1ccccc1)c1ccc2nc(-c3ccnc(Cl)c3)oc2c1,-0.193%
15,Cc1ccc(NC(=O)c2nc(S(=O)(=O)Cc3cccc(C)c3)ncc2Cl)cc1,-17.5%
16,COCCO[C@H]1C(=O)N(C2CCN(C(=O)c3ccsc3)CC2)[C@H]1c1ccncc1,6.99%
17,CC(C)(C)OC(=O)N1CCC(c2c(C(=O)N3CCc4ccccc4C3)cnn2-c2ccc(F)cc2)CC1,-28.8% (active)
18,CCc1cccc(NC(=O)c2cnc(N3CCOCC3)c3ccccc23)c1,-10.5%
19,COc1ccc(CNC(=O)c2noc(-c3ccc(F)cc3)n2)cc1,7.64%
20,COc1ccc(CNC(=O)[C@@H](C)C2CC[C@@]3(C)CC[C@H](NC(=O)c4ccc(C#N)cc4)[C@@H](C)[C@@H]3[C@H]2O)cc1 (stereo not given in full),-11.9%
21,C(=C\c1ccccc1)/CN1CCN(c2ncncn2)CC1,-5.21%
22,COc1ccc(N2CCN(S(=O)(=O)CCNC(=O)C(c3ccccc3)c3ccccc3)CC2)cc1,23.7%
23,CC(=O)N1CCN(c2ccc3nnc(-c4ccc(C)cn4)n3n2)CC1,-10.9%
24,Cc1n[nH]c(C)c1CNC(=O)C1Cn2cccc2C(=O)N1Cc1ccccc1 (stereo not given),-3.14%
25,O=C(CN1C(=O)c2cccnc2Oc2ccc(Cl)cc21)NCCc1ccccc1,-2.8%
26,CCCS(=O)(=O)c1ncc(Cl)c(C(=O)Nc2scc(-c3ccccc3)c2C(=O)OCC)n1,-31.2% (active)
27,C(=C\c1ccccc1)/CN1CCN(c2nccc(-c3cccnc3)n2)CC1,-36.7% (active)
28,O=c1c2ccccc2n(Cc2cccc(Cl)c2)c(=O)n1Cc1ccccc1,-26% (active)

row,SMILES,activity change
1,CC1=C[C@@H](CNC(C)C)[C@H](C(C)C)C[C@H]1Cc1nnc(-c2ccc(N(C)C)cc2)o1,-0.243%
2,CC1(C)[C@H](Cc2cc(CC3CCCCC3)on2)C[C@@H]1NC(=O)C1CCC1,-13.8%
3,Cc1cn2nc(C(=O)Nc3cc(F)cc(F)c3)cc2c(N(C)Cc2ccccc2)n1,-5.8%
4,O=C(Nc1ccc(F)cc1)c1nc2cccnc2n(Cc2ccccc2)c1=O,14.3%
5,O=C(NCC1CN(C(=O)c2cnccn2)CC12CCOCC2)N1CCCC1 (stereo not given),5.72%
6,Cc1ccc(-c2cc(C(=O)Oc3ccccc3Cl)no2)cc1C,-29.7% (active)
7,Cc1cc(=O)n(CC(=O)NCCc2ccc(Cl)cc2)c(N2CCc3ccccc3C2)n1,19.5%
8,CCOC(=O)c1cc2c(=O)n3ccccc3nc2n(CC2CCCO2)c1=NC(=O)c1ccccc1F (stereo not given),-9.99%
9,Cn1nc(C2CCCN(C(=O)NCc3ccccc3)C2)n(Cc2ccccc2)c1=O (stereo not given),-4.56%
10,COc1ccc(Cn2c(=O)c(C(=O)N3CCN([S+](=O)([O-])c4c(C)noc4C)CC3)nc3cccnc32)cc1,10.5%
11,Cc1cccc(C)c1-c1nc(C(=O)N2CCN(c3ncccn3)CC2)n2ccccc12,8.82% and 13.4%
12,CN1C[C@H](NS(C)(=O)=O)CCC[C@@H](C(=O)N(C)Cc2cccnc2)CC1=O,5.58%
13,COc1ccc(OCCCn2c(C3CC(=O)N(c4ccc(F)cc4)C3)nc3ccccc32)cc1 (stereo not given),-3.06%
14,Cc1ccc2c(c1)N(CC(=O)NCCCN1CCCCC1)C(=O)c1cccnc1O2,-101% (active)
15,CC[C@@]1(C(=O)O)C[C@H](C(=O)N(C)CC(=O)O)[C@H](c2ccc(OC)cc2)N1C,9.58%
16,N#Cc1ccc(CN2CC(Oc3ccc(F)cc3F)C2)cc1,-14.3%
17,CCn1nc(CNC(=O)C2CCC(=O)N(C3CCCC3)C2)c2ccccc21 (stereo not given),-2.6%
18,CCOc1ccccc1NC(=O)CN1C(=O)C(c2ccccc2)=NC12CCCC2,7.82%
19,Cn1c(CCC(=O)N2CC[C@H](CO)[C@H](O)C2)nc2cccnc21,-2.6%
20,CCOC(=O)c1ccc(NC(=O)CSc2nc3c([nH]c4ccccc43)c(=O)n2C)cc1,32.9%
21,O=c1cc(N2CCOCC2)oc2c(Nc3cccc(Cl)c3)nccc12,-31% (active)
22,CCN(CC)CCNC(=O)C12CCCC=C1N(Cc1ccccc1)C(=O)CC2 (stereo not given),7.12%
23,C=CCCC(=O)N1CCC2(CCCN(Cc3cccc(F)c3F)C2=O)C1 (stereo not given),-2.13%
24,Cc1cccc(-n2ncc(C(=O)N3CCc4ccccc4C3)c2C2CCN(C(=O)OC(C)(C)C)CC2)c1,32.7%
25,COCCNC(=O)c1cc(-c2cccc(Cl)c2)on1,-0.0295%
26,COc1ccc(-n2nc(C3CCN(Cc4ccccn4)CC3)[nH]c2=O)cc1,7.19%
27,Cc1ccc(C2(O)CCN(c3nccc(CCC(F)(F)F)n3)CC2)nc1,-3.3%
